The source of these data is PubChem BioAssay (NCATS).

“And” between values parts separate entries of the source, which are not always exact repeats. Equal entries are not always repeated. Results filed as inconclusive are left out. Values without a mark were called inactive. The source made the active and inactive calls. The call rests on the fitted dose curve; in most records, active means well fitted curve in the direction sought with a large enough effect; inconclusive means small, poorly fitted or top-dose-only effect, or another doubt; inactive means no such curve, though single readings can be large; an effect the other way counts as inactive or inconclusive.
Further: nearly all actives have a fitted effect of over 70% in size.
On the % scale 0 is the no-effect control and ±100 the full control effect; potency means the concentration at half of the fitted maximal effect.

A short description of the first test: Primary qHTS for inhibitors of nuclear receptor binding SET domain protein 2 (NSD2) in an isogenic RCH-ACV NSD2 p.E1099K mutant (9B) (AID 1645876). The following applies: RCH-ACV NSD2 E1099K (9B) viability, CellTiter-Glo, 72 h; series mostly up to 44.9 µM; activity change, negative = viability loss: at the top concentration. On the technique in general: In qHTS, concentration-response curves come from the screen itself.
With `CC[C@@H](C)Nc1cc(C(=O)NC2CC3CC[C@@H](C2)N3c2ccc(C(=O)C3CC3)cn2)c(C)cc1C(N)=O` (some centres undefined), the Potency was 0.0742 µM (active).

For the molecule `CC(C)=CCCC1(C)/C=C/C(OC(=O)C=C(C)C)C(C)(O)/C=C/C(=O)/C(CO)=C\C1` (centres undefined), the Potency is 11.2 µM (active).

Turning to `COc1cc(NC(=O)c2cccc(-n3cc(NC(=O)Nc4cccc(C)c4)cn3)c2)cc(OC)c1OC`, the Potency is 8.17 µM (active).

Turning to `C1=C/COCc2cc(ccc2OCCN2CCCC2)Nc2nccc(n2)-c2cccc(c2)COC/1`, the Potency was 325 nM (active) and 417 nM (active).

As for `COC(=O)CC[C@@H](C)C1CCC2C3CCC4C[C@H](OC(C)=O)CCC4(C)C3C[C@H](O)C21C` (some centres undefined), the molecule was called inactive.

Take `Cc1cc(OCCCS(C)(=O)=O)cc(C)c1-c1cccc(COc2ccc3c(c2)OCC3CC(=O)O)c1` (centres undefined): the “activity change, negative = viability loss” value was -25.2%.

For the molecule `C=C(C)[C@@H]1CC[C@]2(C(=O)O)CC[C@]3(C(=O)O)[C@H](CCC4[C@@]5(C)CCC(=O)C(C)(C)C5CC[C@]43C)C12` (some centres undefined), the Potency is 11.2 µM (active).

In the case of `C/C=C/C=C/C(=O)O[C@@H]1C=C2COC(=O)[C@]2(O)[C@@]2(C)CCCC(C)(C)[C@H]12`, the “activity change, negative = viability loss” value is -18.1%.

A short description of another test: Primary qHTS for inhibitors of nuclear receptor binding SET domain protein 2 (NSD2) in an RCH-ACV wild type WT cells (2C) (AID 1645877). The following applies: RCH-ACV (leukaemia line) NSD2 WT (2C) viability, CellTiter-Glo, 72 h; series mostly up to 44.9 µM; activity change, negative = cell killing: at the top concentration.
Regarding `Cn1cc(-c2ccc3c(c2)CCN3C(=O)Cc2cccc(C(F)(F)F)c2)c2c(N)ncnc21`, the “activity change, negative = cell killing” value is -51.2%.

As for `Cc1cc(-c2cc(OC(=O)c3ccccc3)ccc2Cl)cc2nnc(Nc3ccc(OCCN4CCCC4)cc3)nc12`, the Potency was 7.96 µM (active).

`COc1cc(CCc2ccc(OCC=C(C)C)cc2)cc(OC)c1OC`: the “activity change, negative = cell killing” value is -25.9%.

For the molecule `CC1(C(=O)Nc2ccc(F)nc2)CCCN1c1nc(Nc2cc(C3CC3)[nH]n2)c2cccn2n1` (centres undefined), the Potency is 0.649 µM (active).

With `CCNC(=O)Nc1ccc(-c2nc3c(c(N4CCOCC4C)n2)CCN(C2COC2)C3)cc1` (centres undefined), the Potency was 0.459 µM (active).

Turning to `CC(C)CCNC(=O)c1ccc2c(c1)nc(Nc1n[nH]c3ccc(-c4ccccc4OC(F)(F)F)cc13)n2C1CCC(O)CC1` (centres undefined), the Potency is 14.5 µM (active).

For `CC(C)(C)c1ccc(C(=O)Nc2cc(Cl)c(Br)cc2C(=O)O)cc1`, the Potency is 11.5 µM (active).

Regarding `COc1cc2c(cc1OC)CN(C(=O)/C=C/c1c(-c3ccccc3)n(C)c3ncccc13)CC2`, the Potency is 11.5 µM (active).

`CN(c1ccc(NC(=O)Nc2ccccc2)cc1)S(=O)(=O)c1cnn(-c2ccc(F)cc2)c1`: the Potency was 16.3 µM (active).

Regarding `CCCCNc1ncc(-c2ccc(CN3CCOCC3)cn2)c(NC2CCC(O)CC2)n1` (centres undefined), the Potency was 632 nM (active) and 1.15 µM (active).

Turning to `CCCC(=O)C1(c2ccccc2)CCN(C(=O)[C@@H](Cc2ccc(OC)cc2)NC(=O)[C@@H](N)Cc2cncn2C)CC1`, the Potency is 18.3 µM (active).

For `CNc1nc(NCc2ccc(NS(C)(=O)=O)cc2Cl)cc(-c2ccccn2)n1`, the Potency was 7.28 µM (active).

`CC(C)c1cc(-c2ccc(F)c3ccccc23)nc(N)n1`: the “activity change, negative = cell killing” value is -21.6%.

For `COc1cccc(-c2cn(-c3ccc(CCN4CCC(O)CC4)cc3)c3ncnc(N)c23)c1`, the Potency was 1.83 µM (active).

On to `S=C(c1ccc(-c2ccc(Cl)c(Cl)c2)o1)N1CCCCC1`, for which the “activity change, negative = cell killing” value was -18.2%.

As to `CC[C@@H](C)Nc1cc(C(=O)NC2CC3CC[C@@H](C2)N3c2ccc(C(=O)C3CC3)cn2)c(C)cc1C(N)=O` (some centres undefined), the Potency is 0.105 µM (active).

As for `COc1cc(NC(=O)c2cccc(-n3cc(NC(=O)Nc4cccc(C)c4)cn3)c2)cc(OC)c1OC`, the Potency was 9.16 µM (active).

Turning to `Cc1cc(OCCCS(C)(=O)=O)cc(C)c1-c1cccc(COc2ccc3c(c2)OCC3CC(=O)O)c1` (centres undefined), the “activity change, negative = cell killing” value is -26.7%.

With `NC(=O)c1cccc2[nH]c(-c3ccc(C4CCCN4)cc3F)nc12` (centres undefined), the Potency was 18.3 µM (active).

Consider `CN1CC2CN(c3ccc4oc5ccccc5c(=O)c4c3)CC2C1` (centres undefined), for which the Potency was 12.6 µM (active).

For the molecule `CCOc1ccc(-n2c([C@@H](C)N(Cc3cccnc3)C(=O)Cc3ccc(OC(F)(F)F)cc3)nc3ncccc3c2=O)cc1`, the Potency was 18.3 µM (active).
